Results from the supplement of paper PMC11732987, “Enantioselective OTUD7B fragment discovery through chemoproteomics screening and high-throughput optimisation” (Communications Chemistry, 2025).

What was measured:
Assay in all cases: log2 ratio of Biotin-Ahx-Ub-VS probe labelling (fragment/DMSO); higher = less target engagement (more negative = stronger competition), active = hit call of the paper (q ≤ 0.05, log2 ratio ≤ -1)
Conditions in all cases: compound concentration: 200 uM; treatment time: 3 h
[1] = biological target: T1, USP42 (UniProt Q9H9J4)
T1 sequence (whole entry): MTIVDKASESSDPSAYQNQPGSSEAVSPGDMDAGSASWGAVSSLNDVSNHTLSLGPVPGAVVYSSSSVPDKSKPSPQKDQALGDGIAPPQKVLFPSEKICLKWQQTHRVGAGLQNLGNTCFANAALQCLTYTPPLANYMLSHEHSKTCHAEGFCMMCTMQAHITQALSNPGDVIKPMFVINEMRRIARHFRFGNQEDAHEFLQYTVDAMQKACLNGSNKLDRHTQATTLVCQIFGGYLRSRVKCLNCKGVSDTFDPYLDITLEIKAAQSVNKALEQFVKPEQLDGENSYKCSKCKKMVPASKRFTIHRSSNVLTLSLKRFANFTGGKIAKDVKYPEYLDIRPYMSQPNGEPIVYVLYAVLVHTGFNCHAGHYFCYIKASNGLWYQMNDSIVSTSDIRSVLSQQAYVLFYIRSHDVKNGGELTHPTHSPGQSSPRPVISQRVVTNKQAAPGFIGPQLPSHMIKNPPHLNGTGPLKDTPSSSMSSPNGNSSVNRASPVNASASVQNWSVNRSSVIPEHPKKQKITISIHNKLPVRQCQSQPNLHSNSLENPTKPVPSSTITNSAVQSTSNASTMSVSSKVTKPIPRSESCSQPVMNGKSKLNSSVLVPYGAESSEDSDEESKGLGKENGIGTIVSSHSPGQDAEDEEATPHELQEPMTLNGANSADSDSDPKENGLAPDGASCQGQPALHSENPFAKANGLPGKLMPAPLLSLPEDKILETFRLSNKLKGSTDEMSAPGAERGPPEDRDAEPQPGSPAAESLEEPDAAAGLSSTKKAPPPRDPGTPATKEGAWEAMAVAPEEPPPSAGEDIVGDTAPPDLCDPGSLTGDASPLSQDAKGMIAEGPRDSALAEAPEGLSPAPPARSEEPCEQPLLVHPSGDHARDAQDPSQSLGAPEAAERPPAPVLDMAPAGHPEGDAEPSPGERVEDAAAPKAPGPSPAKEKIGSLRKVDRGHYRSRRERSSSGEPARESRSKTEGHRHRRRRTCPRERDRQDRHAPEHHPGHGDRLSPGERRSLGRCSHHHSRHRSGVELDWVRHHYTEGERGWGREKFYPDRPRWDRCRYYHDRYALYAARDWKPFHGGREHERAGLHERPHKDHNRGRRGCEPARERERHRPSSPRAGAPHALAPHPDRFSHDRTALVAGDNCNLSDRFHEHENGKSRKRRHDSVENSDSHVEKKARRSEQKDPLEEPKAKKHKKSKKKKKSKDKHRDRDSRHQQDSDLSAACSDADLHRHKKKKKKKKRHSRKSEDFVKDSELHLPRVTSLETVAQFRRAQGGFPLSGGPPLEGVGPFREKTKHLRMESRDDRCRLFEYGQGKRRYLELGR
Outline: (§1)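 Each value is an average log2 ratio of fragment to vehicle, tested by unpaired t-test. The underlying Spectronaut label-free quantities were global-median-normalised, and only proteins with ≥2 unique peptides were included. Triplicate HEK293T lysate samples (495 µg) were exposed to fragment at 200 µM or vehicle for 3 h, then to Biotin-Ahx-Ub-VS at 0.5 µM final for 1 h, before NeutrAvidin enrichment of labelled DUBs, LysC and trypsin digestion, and diaPASEF LC-MS/MS.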

[2] = biological target: USP46 (UniProt P62068)
Chain of USP46 (P62068 whole entry): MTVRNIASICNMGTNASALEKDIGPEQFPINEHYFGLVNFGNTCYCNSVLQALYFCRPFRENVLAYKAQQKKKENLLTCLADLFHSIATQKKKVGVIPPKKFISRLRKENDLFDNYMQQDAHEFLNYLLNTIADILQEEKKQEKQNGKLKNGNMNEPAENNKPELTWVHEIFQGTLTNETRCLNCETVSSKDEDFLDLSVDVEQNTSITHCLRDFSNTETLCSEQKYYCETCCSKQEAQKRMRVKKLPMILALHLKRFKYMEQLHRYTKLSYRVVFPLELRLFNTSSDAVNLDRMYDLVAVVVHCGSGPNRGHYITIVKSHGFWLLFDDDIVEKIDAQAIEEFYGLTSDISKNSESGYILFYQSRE
Outline: as §1

[3] = biological target: T2, USP47 (UniProt Q96K76)
T2 sequence (whole entry): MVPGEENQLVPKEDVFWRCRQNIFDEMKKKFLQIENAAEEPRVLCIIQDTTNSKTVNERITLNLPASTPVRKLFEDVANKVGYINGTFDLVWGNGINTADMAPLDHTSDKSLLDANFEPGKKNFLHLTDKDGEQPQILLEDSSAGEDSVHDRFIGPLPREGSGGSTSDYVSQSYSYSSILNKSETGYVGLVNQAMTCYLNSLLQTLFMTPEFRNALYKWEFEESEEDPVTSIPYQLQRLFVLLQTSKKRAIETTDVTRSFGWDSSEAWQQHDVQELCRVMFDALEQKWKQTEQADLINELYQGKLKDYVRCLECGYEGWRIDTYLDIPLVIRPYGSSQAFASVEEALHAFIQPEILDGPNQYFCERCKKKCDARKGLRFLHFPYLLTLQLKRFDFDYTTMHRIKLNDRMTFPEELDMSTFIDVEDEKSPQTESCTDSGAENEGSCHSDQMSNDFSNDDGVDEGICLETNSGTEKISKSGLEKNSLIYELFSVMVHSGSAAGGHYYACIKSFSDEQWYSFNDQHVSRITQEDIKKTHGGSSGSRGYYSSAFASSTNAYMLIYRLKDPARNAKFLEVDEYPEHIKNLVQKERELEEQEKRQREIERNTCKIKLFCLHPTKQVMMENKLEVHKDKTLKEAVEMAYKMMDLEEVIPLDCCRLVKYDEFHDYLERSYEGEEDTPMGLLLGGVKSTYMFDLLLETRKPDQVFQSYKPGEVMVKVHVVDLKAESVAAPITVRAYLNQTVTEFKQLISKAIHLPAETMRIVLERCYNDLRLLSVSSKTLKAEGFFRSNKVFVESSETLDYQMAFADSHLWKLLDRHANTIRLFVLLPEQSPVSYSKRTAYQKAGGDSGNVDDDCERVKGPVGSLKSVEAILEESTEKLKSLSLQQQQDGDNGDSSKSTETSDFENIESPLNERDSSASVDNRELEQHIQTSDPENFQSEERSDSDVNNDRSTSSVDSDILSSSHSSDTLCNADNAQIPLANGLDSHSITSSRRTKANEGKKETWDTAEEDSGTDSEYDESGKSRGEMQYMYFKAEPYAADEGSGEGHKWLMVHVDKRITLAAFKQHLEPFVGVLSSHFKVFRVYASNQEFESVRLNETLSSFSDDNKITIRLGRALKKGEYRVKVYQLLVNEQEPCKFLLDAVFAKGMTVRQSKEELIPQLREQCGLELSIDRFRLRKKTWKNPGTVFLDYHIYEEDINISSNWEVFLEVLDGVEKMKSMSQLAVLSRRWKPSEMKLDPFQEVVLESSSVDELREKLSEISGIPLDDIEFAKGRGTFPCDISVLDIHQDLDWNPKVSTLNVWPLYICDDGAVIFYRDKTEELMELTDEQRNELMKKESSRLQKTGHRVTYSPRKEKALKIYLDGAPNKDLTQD
Outline: as §1

[4] = biological target: T3, USP48 (UniProt Q86UV5)
T3 sequence (whole entry): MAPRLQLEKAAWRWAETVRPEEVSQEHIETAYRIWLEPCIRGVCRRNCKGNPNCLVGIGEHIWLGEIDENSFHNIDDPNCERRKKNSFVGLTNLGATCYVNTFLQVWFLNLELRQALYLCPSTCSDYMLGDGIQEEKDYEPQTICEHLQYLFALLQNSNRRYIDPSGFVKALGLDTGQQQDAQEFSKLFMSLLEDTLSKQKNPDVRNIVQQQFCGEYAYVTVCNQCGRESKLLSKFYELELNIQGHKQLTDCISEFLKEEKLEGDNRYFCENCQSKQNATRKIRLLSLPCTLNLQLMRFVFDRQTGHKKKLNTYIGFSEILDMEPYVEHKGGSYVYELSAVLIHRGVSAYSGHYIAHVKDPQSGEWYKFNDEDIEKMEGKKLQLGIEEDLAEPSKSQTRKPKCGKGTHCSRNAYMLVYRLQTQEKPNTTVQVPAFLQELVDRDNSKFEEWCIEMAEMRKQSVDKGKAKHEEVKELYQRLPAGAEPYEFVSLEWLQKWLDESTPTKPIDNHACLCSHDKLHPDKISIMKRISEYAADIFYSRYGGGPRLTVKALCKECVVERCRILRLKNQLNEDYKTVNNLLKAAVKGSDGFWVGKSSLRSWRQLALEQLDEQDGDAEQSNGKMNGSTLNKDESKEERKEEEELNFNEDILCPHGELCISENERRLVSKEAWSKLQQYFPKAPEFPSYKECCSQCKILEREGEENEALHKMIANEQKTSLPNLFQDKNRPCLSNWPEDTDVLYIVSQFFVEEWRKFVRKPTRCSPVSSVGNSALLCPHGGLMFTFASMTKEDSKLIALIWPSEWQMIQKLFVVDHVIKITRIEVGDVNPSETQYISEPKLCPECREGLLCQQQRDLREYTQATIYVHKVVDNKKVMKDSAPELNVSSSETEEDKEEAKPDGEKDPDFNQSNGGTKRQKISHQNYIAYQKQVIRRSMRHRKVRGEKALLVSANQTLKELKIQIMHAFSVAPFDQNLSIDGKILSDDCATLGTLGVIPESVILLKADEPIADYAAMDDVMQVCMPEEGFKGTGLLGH
Outline: as §1

[5] = biological target: T4, USP5 (UniProt P45974)
T4 sequence (whole entry): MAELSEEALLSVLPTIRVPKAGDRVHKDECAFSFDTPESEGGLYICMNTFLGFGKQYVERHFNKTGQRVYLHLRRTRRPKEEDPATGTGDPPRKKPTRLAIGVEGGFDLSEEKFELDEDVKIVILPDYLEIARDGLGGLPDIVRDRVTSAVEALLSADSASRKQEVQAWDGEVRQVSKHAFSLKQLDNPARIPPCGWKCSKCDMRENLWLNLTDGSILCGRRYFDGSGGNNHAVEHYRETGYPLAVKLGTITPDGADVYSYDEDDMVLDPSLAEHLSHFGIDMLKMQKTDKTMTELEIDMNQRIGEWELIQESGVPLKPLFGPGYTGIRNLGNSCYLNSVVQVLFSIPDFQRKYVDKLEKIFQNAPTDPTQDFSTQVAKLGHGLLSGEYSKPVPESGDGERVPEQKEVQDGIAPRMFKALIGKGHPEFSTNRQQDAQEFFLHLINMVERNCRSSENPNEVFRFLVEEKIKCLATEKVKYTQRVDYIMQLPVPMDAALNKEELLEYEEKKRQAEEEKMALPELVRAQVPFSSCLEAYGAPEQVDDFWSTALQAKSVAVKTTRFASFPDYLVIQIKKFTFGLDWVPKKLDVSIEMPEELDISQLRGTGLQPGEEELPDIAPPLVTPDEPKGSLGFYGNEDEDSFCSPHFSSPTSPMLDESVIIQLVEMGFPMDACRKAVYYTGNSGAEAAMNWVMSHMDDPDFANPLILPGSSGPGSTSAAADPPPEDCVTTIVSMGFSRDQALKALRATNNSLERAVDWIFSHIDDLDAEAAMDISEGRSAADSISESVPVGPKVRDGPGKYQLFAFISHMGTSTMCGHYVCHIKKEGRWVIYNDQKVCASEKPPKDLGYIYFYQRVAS
Outline: as §1

[6] = biological target: USP54 (UniProt Q70EL1)
Outline: as §1

[7] = biological target: USP7 (UniProt Q93009)
Chain of USP7 (Q93009 whole entry, looked up): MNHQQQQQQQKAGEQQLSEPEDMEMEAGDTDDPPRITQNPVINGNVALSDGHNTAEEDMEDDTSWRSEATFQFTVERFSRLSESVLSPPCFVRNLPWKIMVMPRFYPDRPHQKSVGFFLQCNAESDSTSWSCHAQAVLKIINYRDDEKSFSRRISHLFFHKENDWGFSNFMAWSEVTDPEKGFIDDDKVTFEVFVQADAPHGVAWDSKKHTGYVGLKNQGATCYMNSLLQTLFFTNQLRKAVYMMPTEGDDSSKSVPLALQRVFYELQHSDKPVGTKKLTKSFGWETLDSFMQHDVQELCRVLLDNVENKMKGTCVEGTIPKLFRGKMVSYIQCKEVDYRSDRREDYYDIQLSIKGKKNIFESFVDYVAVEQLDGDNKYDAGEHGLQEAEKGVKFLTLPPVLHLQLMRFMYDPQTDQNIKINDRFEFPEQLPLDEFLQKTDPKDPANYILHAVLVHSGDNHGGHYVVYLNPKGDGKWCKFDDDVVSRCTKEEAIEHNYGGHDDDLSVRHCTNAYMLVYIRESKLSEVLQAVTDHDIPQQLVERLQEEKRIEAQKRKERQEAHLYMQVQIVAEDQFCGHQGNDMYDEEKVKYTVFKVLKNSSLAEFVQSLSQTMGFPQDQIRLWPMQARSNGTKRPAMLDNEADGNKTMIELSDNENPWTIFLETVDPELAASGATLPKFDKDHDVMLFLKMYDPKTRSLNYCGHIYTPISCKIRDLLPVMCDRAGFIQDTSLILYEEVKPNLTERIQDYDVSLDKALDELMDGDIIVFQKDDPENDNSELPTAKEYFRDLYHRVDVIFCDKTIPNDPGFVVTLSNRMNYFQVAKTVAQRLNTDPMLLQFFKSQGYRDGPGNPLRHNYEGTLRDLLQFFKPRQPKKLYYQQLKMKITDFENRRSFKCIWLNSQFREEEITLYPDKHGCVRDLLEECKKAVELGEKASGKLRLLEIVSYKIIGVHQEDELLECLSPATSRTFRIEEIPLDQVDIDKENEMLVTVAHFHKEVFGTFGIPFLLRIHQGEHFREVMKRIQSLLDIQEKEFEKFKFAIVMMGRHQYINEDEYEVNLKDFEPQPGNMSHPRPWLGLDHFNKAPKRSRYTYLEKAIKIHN
Outline: as §1

[8] = biological target: T5, USP8 (UniProt P40818)
T5 sequence (whole entry): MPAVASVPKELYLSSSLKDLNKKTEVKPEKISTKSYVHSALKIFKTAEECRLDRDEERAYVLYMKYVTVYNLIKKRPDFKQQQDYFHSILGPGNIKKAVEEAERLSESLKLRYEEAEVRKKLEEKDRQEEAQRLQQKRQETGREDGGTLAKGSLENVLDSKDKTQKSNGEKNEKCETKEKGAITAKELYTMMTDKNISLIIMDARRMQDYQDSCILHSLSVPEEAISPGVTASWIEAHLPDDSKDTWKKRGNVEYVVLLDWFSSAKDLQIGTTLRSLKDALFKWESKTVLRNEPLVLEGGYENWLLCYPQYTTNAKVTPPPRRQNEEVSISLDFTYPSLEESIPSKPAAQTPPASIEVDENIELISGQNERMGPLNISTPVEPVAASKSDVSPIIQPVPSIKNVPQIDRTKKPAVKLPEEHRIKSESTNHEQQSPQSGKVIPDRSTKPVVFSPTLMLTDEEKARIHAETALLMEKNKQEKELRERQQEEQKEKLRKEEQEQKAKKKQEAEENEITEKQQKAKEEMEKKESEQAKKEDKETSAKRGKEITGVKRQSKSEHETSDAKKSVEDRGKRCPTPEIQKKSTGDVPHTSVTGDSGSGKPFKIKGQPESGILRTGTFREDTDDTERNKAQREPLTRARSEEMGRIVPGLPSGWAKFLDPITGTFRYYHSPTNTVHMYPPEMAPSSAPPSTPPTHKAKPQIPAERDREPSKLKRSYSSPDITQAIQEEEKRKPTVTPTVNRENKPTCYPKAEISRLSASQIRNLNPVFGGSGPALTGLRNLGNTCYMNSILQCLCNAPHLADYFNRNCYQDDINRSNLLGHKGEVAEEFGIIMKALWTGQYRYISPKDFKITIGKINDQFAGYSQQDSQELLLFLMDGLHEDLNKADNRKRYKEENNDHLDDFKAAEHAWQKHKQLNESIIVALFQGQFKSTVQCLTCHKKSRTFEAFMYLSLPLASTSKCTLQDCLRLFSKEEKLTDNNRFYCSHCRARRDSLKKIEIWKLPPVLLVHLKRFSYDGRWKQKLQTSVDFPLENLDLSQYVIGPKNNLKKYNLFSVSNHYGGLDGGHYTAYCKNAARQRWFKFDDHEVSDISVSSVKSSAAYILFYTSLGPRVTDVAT
Outline: as §1

[9] = biological target: USP9X (UniProt Q93008)
Chain of USP9X (Q93008 whole entry): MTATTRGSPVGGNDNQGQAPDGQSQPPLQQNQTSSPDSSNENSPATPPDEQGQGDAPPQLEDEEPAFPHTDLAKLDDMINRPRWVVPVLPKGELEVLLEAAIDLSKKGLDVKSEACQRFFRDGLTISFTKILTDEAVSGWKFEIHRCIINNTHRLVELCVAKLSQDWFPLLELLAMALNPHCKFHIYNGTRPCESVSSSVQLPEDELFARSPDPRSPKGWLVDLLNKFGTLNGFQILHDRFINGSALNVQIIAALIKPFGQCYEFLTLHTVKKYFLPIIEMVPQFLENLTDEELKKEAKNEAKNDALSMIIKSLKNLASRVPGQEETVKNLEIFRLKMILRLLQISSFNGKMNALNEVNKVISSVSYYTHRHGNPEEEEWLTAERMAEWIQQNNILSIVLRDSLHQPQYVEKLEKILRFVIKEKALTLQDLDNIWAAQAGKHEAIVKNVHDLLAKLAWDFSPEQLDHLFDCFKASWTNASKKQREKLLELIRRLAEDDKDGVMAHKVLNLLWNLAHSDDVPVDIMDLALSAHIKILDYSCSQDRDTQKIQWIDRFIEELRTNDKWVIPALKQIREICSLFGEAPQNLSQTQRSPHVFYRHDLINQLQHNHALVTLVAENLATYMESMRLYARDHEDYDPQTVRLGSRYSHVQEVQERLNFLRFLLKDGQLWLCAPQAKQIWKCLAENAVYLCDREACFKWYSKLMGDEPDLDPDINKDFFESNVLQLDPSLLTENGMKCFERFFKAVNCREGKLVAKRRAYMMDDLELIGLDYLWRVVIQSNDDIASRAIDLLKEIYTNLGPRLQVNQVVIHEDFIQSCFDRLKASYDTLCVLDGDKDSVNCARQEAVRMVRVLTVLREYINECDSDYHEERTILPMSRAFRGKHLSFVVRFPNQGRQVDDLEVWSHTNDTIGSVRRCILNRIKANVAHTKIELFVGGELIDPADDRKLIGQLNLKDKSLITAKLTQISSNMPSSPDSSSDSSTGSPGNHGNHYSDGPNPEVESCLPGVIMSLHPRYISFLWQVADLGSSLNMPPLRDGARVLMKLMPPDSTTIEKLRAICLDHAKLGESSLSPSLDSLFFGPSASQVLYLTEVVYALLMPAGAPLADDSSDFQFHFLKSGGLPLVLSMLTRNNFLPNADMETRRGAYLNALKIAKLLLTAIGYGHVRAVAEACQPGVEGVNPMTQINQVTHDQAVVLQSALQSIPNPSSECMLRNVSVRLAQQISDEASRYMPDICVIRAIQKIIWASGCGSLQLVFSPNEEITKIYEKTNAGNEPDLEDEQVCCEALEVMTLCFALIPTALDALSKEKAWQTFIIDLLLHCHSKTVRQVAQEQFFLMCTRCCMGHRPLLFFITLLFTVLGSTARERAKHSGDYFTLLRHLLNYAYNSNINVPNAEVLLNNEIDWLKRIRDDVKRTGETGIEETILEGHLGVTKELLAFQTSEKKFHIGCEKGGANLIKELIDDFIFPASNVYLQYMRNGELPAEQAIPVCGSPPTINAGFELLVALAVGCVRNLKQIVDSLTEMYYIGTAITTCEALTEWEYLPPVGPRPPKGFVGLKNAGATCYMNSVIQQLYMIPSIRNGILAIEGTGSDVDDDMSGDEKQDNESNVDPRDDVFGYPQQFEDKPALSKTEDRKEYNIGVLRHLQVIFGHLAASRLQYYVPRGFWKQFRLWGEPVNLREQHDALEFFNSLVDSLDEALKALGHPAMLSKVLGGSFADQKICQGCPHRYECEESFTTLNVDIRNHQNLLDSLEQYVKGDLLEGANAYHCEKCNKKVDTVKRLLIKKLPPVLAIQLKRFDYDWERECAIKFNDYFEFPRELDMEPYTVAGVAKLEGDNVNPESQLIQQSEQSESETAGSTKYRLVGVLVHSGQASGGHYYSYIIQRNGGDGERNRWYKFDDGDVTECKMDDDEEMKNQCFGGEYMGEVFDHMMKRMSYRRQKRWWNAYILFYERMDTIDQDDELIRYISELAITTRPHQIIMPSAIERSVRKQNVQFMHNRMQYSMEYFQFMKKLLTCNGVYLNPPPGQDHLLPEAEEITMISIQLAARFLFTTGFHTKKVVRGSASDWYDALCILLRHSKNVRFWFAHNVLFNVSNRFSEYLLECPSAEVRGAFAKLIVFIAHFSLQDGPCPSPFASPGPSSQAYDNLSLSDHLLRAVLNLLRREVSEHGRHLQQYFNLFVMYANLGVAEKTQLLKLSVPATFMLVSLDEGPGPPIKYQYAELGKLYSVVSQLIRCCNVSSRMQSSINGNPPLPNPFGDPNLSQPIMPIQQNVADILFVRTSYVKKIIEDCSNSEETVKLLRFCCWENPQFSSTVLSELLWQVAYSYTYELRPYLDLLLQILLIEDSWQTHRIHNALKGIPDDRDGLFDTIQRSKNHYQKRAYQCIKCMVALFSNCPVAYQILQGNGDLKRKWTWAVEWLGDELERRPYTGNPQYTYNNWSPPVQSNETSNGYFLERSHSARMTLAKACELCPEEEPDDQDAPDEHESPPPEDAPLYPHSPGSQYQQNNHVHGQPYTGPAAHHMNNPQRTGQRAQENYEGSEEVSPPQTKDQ
Outline: as §1

[10] = biological target: UniProt O00487
Chain of UniProt O00487 (O00487 whole entry): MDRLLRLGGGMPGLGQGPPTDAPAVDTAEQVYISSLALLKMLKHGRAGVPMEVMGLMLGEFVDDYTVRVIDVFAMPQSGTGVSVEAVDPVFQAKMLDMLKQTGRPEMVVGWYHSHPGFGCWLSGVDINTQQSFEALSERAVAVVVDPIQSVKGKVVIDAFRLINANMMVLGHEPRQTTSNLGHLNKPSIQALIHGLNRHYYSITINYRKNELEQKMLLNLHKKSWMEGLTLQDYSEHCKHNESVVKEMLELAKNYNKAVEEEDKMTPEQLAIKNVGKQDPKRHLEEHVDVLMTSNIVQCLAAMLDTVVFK
Outline: as §1

Measured: log2 ratio of Biotin-Ahx-Ub-VS probe labelling

Cl.Cn1nccc1C(NC(=O)CCl)c1ccccc1 (stereo not given)
active: [3] -1.1
inactive: [1] 0.0316 | [2] 0.114 | [4] -0.11 | [5] 0.239 | [6] 0.34 | [7] -0.284 | [8] -0.582 | [9] -0.0773 | [10] -0.0868
